# PubChem BioAssay (Tox21)
# Inconclusive results are not listed. Entries that show only a call come without a potency. Values without a mark were called inactive. Active and inactive are the calls of the source. Unless noted, calls follow the shape of the dose curve; as a rule, active = well fitted curve in the direction sought with a large enough effect in the repeat runs; inconclusive = weak or mixed curves; inactive = no such curve, though single readings can be large; an effect the other way counts as inactive or inconclusive.
# Tests used:
# [1] = qHTS assay to identify aromatase inhibitors - cell viability counter screen (AID 743084);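 also: cells stimulated with testosterone during compound exposure; nearly all actives have a fitted effect of over 55% in size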; also: potency is read from the fitted curve at half-maximal effect
# [2] = biological target: Aryl hydrocarbon receptor (Homo sapiens) (UniProt P35869); assay: qHTS assay to identify small molecule that activate the aryl hydrocarbon receptor (AhR) signaling pathway (AID 743085); also: nearly all actives have a fitted effect of over 15% in size; also: potency is read from the fitted curve at half-maximal effect;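 as to activation: HG2L7.5c1 human HepG2 liver cells with stably integrated DRE-driven firefly reporter; series mostly up to about 70 µM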
# Aryl hydrocarbon receptor (Homo sapiens), sequence (P35869 whole entry, looked up): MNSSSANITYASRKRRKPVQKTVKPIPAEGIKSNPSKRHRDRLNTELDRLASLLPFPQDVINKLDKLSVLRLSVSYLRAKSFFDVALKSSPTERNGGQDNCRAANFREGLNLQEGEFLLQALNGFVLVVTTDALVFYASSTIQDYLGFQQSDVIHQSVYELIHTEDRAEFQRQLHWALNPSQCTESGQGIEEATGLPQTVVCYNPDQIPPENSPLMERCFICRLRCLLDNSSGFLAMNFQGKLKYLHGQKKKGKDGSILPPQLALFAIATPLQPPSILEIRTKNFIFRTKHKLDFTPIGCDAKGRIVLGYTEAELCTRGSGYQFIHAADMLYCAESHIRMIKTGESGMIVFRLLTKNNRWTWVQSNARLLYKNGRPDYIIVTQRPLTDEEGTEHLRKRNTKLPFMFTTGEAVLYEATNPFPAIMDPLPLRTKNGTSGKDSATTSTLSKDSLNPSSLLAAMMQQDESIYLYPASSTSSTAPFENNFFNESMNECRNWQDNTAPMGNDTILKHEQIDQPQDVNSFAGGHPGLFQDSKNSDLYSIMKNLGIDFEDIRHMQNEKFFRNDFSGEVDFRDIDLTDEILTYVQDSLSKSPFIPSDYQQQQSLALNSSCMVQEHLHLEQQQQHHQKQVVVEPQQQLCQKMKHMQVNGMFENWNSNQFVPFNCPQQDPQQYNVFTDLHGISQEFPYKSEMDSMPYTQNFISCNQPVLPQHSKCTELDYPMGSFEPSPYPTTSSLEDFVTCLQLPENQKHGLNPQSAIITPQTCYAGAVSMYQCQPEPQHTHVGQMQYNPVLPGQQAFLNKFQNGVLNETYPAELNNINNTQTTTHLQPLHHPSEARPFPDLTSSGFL
# Method in brief: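 24 h compound exposure, 37C, HepG2-derived HG2L7.5c1 cells with DRE-responsive luciferase. Readouts: fluorescence viability, then luminescence at room temperature after 30 min.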
# [3] = qHTS assay to identify small molecule that activate the aryl hydrocarbon receptor (AhR) signaling pathway - cell viability counter screen (AID 743086); also: nearly all actives have a fitted effect of over 45% in size; also: potency is read from the fitted curve at half-maximal effect
# Method in brief: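 Cytotoxicity counter screen: CellTiter-Fluor signal (30 min, 37 C) in 4000 HepG2 cells/well carrying the DRE-luciferase reporter, following 24 h compound exposure at 37 C.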
# [4] = biological target: Peroxisome proliferator-activated receptor gamma (Homo sapiens) (UniProt P37231); assay: qHTS assay to identify small molecule agonists of the peroxisome proliferator-activated receptor gamma (PPARg) signaling pathway (AID 743094; active = well fitted activation curve with a large enough effect in the signal ratio in the repeat runs, not every such curve was filed as active; the % refers to the signal ratio)
# Peroxisome proliferator-activated receptor gamma (Homo sapiens), sequence (P37231 whole entry, looked up): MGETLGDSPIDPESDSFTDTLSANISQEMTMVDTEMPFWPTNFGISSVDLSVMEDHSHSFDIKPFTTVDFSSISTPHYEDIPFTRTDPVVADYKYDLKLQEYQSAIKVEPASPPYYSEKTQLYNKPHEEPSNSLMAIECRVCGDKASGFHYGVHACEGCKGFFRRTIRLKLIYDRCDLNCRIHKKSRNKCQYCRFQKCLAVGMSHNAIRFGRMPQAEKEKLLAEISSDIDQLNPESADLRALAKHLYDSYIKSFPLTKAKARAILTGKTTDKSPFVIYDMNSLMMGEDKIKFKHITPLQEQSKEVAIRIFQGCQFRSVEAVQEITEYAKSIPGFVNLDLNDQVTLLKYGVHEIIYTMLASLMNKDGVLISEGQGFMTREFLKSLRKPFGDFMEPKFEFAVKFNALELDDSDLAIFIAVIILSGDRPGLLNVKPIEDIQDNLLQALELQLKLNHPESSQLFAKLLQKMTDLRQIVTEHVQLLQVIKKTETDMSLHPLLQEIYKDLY
# Method in brief: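 Agonism was assessed in a beta-lactamase reporter system, HEK293H cells with a stably integrated UAS-bla construct under PPARg control; the 17 h treatment at 37C preceded a 1 h room-temperature FRET substrate read.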
# [5] = biological target: Peroxisome proliferator-activated receptor gamma (Homo sapiens) (UniProt P37231); assay: qHTS assay to identify small molecule antagonists of the peroxisome proliferator-activated receptor gamma (PPARg) signaling pathway (AID 743191; calls by dose curve; also: series mostly up to about 63 µM; nearly all actives have a fitted effect of over 30% in size)
# Method in brief: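 Beta-lactamase reporter under UAS control in HEK293H PPARg-bla cells; compound treatment 17 h at 37C. Read-out: fluorescence intensity after 1 h room-temperature incubation with LiveBLAzer B/G FRET substrate.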
# [6] = qHTS assay to identify small molecule antagonists of the peroxisome proliferator-activated receptor gamma (PPARg) signaling pathway - cell viability counter screen (AID 743194); also: nearly all actives have a fitted effect of over 55% in size
# Method in brief: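 Viability was measured as CellTiter-Glo luminescence in GeneBLAzer PPARg UAS-bla HEK293H cells. These cells had been exposed 17 h at 37 C to compounds together with rosiglitazone at 50 nM final, with the beta-lactamase readout taken in the same wells.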
# [7] = qHTS assay for small molecule agonists of the antioxidant response element (ARE) signaling pathway (AID 743202; active = well fitted activation curve with a large enough effect in the signal ratio in the repeat runs, not every such curve was filed as active; the % refers to the signal ratio; also: potency is read from the fitted curve at half-maximal effect)
# Method in brief: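 Beta-lactamase reporter activity, read as fluorescence intensity, reflects ARE/Nrf2 pathway induction in HepG2 cells after 16 h compound exposure at 37 C; substrate loading was 2 h at room temperature.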
# [8] = qHTS assay for small molecule agonists of the antioxidant response element (ARE) signaling pathway - cell viability counter screen (AID 743203; calls by dose curve; also: nearly all actives have a fitted effect of over 55% in size)
# Method in brief: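 ATP content via CellTiter-Glo luminescence served as the viability measure. Cells: ARE-bla HepG2, 2,000 per well. Exposure: 16 hrs, 37C/5% CO2.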
# [9] = qHTS assay for small molecule activators of the heat shock response signaling pathway - cell viability counter screen (AID 743209); also: nearly all actives have a fitted effect of over 50% in size
# Method in brief: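 Compounds dissolved in DMSO were added to overnight-plated HSE-bla HeLa cells and left 5 h at 37 C. Cell viability was quantified by luminescence using CellTiter-Glo.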
# [10] = qHTS assay for small molecule activators of the heat shock response signaling pathway (AID 743210; active = well fitted activation curve with a large enough effect in the signal ratio in the repeat runs, with a control signal flat, not every such curve was filed as active; the % refers to the signal ratio;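 also: HeLa cells with beta-lactamase reporter driven by heat shock elements; series mostly up to about 63 µM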)
# Method in brief: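 Fluorescence from a cleaved B/G FRET substrate (2.5 h, room temp) reports HSE-driven beta-lactamase in HeLa cells treated 5 h at 37 C with DMSO-dissolved compounds.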
Compound,Potency [1],Potency [2],Potency [3],outcome [4],Potency [5],outcome [6],Potency [7],outcome [8],outcome [9],outcome [10]
CCN(C)C(=O)Oc1cccc([C@H](C)N(C)C)c1,inactive,inactive,inactive,inactive,inactive,inactive,inactive,inactive,inactive,inactive
Cc1ccc(C=O)cc1C,inactive,inactive,inactive,inactive,inactive,inactive,inactive,inactive,inactive,–
COc1ccc(C2CNC(=O)C2)cc1OC1CCCC1 (stereo not drawn),inactive,inactive,inactive,inactive,inactive,inactive,inactive,inactive,inactive,inactive
C=C(C)C1CCC(C)(O)CC1 (stereo not drawn),inactive,inactive,inactive,inactive,inactive,inactive,inactive,inactive,inactive,inactive
Cc1ccccc1OCC(O)CO (stereo not drawn),inactive,inactive,inactive,inactive,inactive,inactive,inactive,inactive,inactive,inactive
CN(C)C(=O)CNC(=O)Cc1ccccc1,inactive,inactive,inactive,inactive,inactive,inactive,inactive,inactive,inactive,–
CC(C)CCCC(C)(C)O,inactive,inactive,inactive,inactive,inactive,inactive,inactive,inactive,inactive,–
COC(=O)CCc1ccc(OCC(O)CNC(C)C)cc1 (stereo not drawn),inactive,inactive,inactive,inactive,inactive,inactive,inactive,inactive,inactive,inactive
CCc1ccc(C=O)cc1,inactive,inactive,inactive,inactive,inactive,inactive,inactive,inactive,inactive,inactive
CC(=O)c1sc(C)nc1C,inactive,inactive,inactive,inactive,inactive,inactive,inactive,–,–,–
COP(=O)(OC)OC(c1ccc(Cl)cc1)P(=O)(OC)OC (stereo not drawn),inactive,inactive,inactive,inactive,inactive,inactive,inactive,inactive,inactive,–
COc1nccnc1NS(=O)(=O)c1ccc(N)cc1,inactive,inactive,inactive,inactive,inactive,inactive,inactive,inactive,inactive,inactive
O=C(OCC(COC(=O)c1cccnc1)(COC(=O)c1cccnc1)COC(=O)c1cccnc1)c1cccnc1,inactive,inactive,inactive,inactive,inactive,inactive,inactive,inactive,inactive,–
Cc1cccc(C)c1NC(=O)c1ccccc1C(=O)O,inactive,inactive,inactive,inactive,inactive,inactive,inactive,inactive,inactive,inactive
C=COCCOCCOCCOC=C,inactive,inactive,inactive,inactive,inactive,inactive,inactive,inactive,inactive,–
Cc1cc(Cl)c(C)cc1Cl,inactive,inactive,inactive,inactive,inactive,inactive,inactive,inactive,inactive,inactive
CC(C)N(c1ccccc1)C(C)C,inactive,inactive,inactive,inactive,inactive,inactive,inactive,inactive,inactive,inactive
CC(CC=O)CCCC(C)(C)O (stereo not drawn),inactive,inactive,inactive,inactive,inactive,inactive,inactive,inactive,inactive,inactive
CCOCCOCCOCC,inactive,inactive,inactive,inactive,inactive,inactive,inactive,inactive,inactive,inactive
CCCCCCCCOS(=O)(=O)O,inactive,inactive,inactive,inactive,inactive,inactive,inactive,inactive,inactive,inactive
CCOC(=O)c1ncn2c1CN(C)C(=O)c1cc(F)ccc1-2,inactive,inactive,inactive,inactive,inactive,inactive,inactive,inactive,inactive,inactive
COc1cc(NS(=O)(=O)c2ccc(N)cc2)nc(OC)n1,inactive,inactive,inactive,inactive,inactive,inactive,–,–,–,–
O=C1c2ccccc2C(=O)c2cc(S(=O)(=O)O)ccc21,inactive,inactive,inactive,inactive,inactive,inactive,inactive,inactive,–,–
NNc1nnc(NN)c2ccccc12,inactive,29.8 µM (active),inactive,inactive,inactive,inactive,inactive,inactive,inactive,inactive
O=S(=O)(O)c1ccc2cc(O)c(S(=O)(=O)O)cc2c1,inactive,inactive,inactive,inactive,inactive,inactive,inactive,inactive,inactive,inactive
C=Cc1ccccn1,inactive,inactive,inactive,inactive,inactive,inactive,inactive,inactive,inactive,inactive

Compound,Potency [1],Potency [2],Potency [3],outcome [4],Potency [5],outcome [6],Potency [7],outcome [8],outcome [9],outcome [10]
C[C@H](CCC(=O)O)[C@H]1CC[C@H]2[C@@H]3C(=O)C[C@@H]4CC(=O)CC[C@]4(C)[C@H]3CC(=O)[C@]12C,inactive,inactive,inactive,inactive,inactive,inactive,inactive,inactive,inactive,inactive
C=C(C)C(=O)OCC(C)(C)COC(=O)C(=C)C,inactive,inactive,inactive,inactive,inactive,inactive,inactive,inactive,inactive,inactive
CC(S)C(=O)NCC(=O)O (stereo not drawn),inactive,inactive,inactive,inactive,inactive,inactive,inactive,inactive,inactive,–
Cc1nc2n(c(=O)c1CCN1CCC(c3noc4cc(F)ccc34)CC1)CCC[C@H]2O,inactive,inactive,inactive,inactive,inactive,inactive,inactive,inactive,–,–
O=C1O[C@@H]2[C@@H](O)[C@H](O)O[C@@H]2[C@H]1O,inactive,inactive,inactive,inactive,inactive,inactive,inactive,inactive,inactive,–
Cc1cc2cc3c(C)cc(=O)oc3c(C)c2o1,inactive,inactive,inactive,inactive,inactive,inactive,inactive,inactive,inactive,inactive
COCCOCCOCCOCCOCCO,inactive,inactive,inactive,inactive,inactive,inactive,inactive,inactive,inactive,–
CN=C(NC#N)Nc1ccc(C2=NNC(=O)CC2C)cc1 (stereo not drawn),inactive,inactive,inactive,inactive,inactive,inactive,inactive,inactive,inactive,inactive
CC(=O)NCCCCCC(=O)O,inactive,inactive,inactive,inactive,inactive,inactive,inactive,inactive,inactive,inactive
C=C(C)C(=O)OCCOP(=O)(O)OCCOC(=O)C(=C)C,inactive,inactive,inactive,inactive,inactive,inactive,inactive,inactive,inactive,inactive
c1ccc2nccnc2c1,inactive,inactive,inactive,inactive,inactive,inactive,inactive,inactive,inactive,–
CCCOC(OCCC)OCCC,inactive,inactive,inactive,inactive,inactive,inactive,inactive,inactive,–,inactive
CC(CO)c1ccccc1 (stereo not drawn),inactive,inactive,inactive,inactive,inactive,inactive,inactive,inactive,–,inactive
NCCS,inactive,inactive,inactive,inactive,inactive,inactive,inactive,inactive,–,inactive
CCCCC(CC)COCCO (stereo not drawn),inactive,inactive,inactive,inactive,inactive,inactive,inactive,–,inactive,inactive
CC(COC(C)(C)C)OCCCO (stereo not drawn),inactive,inactive,inactive,inactive,inactive,inactive,inactive,inactive,–,inactive
Cc1c(I)c(=O)n(-c2ccccc2)n1C,inactive,inactive,inactive,inactive,inactive,inactive,inactive,–,inactive,–
C[C@@H](Oc1ccc(CNC(=O)c2cccnc2Oc2ccc3c(c2)OCO3)c(F)c1)C(=O)O,inactive,inactive,inactive,inactive,inactive,inactive,inactive,–,inactive,inactive
CCCCCCOC(=O)CC,inactive,inactive,inactive,inactive,inactive,inactive,inactive,inactive,inactive,inactive
COc1cc(C(=S)N2CCOCC2)cc(OC)c1OC,inactive,inactive,inactive,inactive,inactive,inactive,inactive,inactive,inactive,inactive
O=C(NCCc1c[nH]c2ccccc12)c1cccnc1,inactive,13.3 µM (active),inactive,inactive,inactive,inactive,inactive,inactive,–,inactive
CN(C)CCOCCO,inactive,inactive,inactive,inactive,inactive,inactive,inactive,–,inactive,inactive
CC(=O)c1ccc2c(c1)Cc1ccccc1-2,inactive,54.5 µM (active),inactive,inactive,inactive,inactive,7.7 µM (active),–,inactive,inactive
Nc1ccc([N+](=O)[O-])c(N)c1,33.5 µM (active),inactive,33.5 µM (active),inactive,inactive,inactive,inactive,inactive,inactive,inactive
C[C@H](N)[C@H](O)c1cccc(O)c1,inactive,inactive,inactive,inactive,inactive,inactive,inactive,inactive,inactive,inactive
